This excerpt belongs to a sample that is enriched for hits.
APE1 inh: blocks human APE1 abasic DNA cleavage. P27695. recombinant APE1, TAMRA/BHQ-2 abasic DNA cleavage fluorescence. Potency, µM (highest dose often 65.8 µM), without a hit: at the highest dose activity change, negative = inhibition, most hits filed as inhibitors. hit rate 0.35% among 350,000;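 also: plate controls were vehicle for no effect and reference inhibitor for full effect; nearly all actives have a fitted effect of over 55% in size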
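APE1 at 0.75 nM final was preincubated with compound 15 min at room temperature, then 50 nM double-stranded THF abasic-site substrate (5'-TAMRA/3'-BHQ-2) was added. Fluorescence (ex 525/em 598 nm) was read kinetically; third-minus-first read gave activity.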
L3MBTL1 inh: blocks human L3MBTL1; AlphaScreen L3MBTL1–H3K9me1 peptide binding; Potency, µM (titrated, usually from 57.1 µM), for inactives: top-dose activity, negative = inhibition, usual class: inhibitors; hit rate 0.66% among 230,000; also: nearly all actives have a fitted effect of over 60% in size
Target sequence (Q9Y468 whole entry, looked up): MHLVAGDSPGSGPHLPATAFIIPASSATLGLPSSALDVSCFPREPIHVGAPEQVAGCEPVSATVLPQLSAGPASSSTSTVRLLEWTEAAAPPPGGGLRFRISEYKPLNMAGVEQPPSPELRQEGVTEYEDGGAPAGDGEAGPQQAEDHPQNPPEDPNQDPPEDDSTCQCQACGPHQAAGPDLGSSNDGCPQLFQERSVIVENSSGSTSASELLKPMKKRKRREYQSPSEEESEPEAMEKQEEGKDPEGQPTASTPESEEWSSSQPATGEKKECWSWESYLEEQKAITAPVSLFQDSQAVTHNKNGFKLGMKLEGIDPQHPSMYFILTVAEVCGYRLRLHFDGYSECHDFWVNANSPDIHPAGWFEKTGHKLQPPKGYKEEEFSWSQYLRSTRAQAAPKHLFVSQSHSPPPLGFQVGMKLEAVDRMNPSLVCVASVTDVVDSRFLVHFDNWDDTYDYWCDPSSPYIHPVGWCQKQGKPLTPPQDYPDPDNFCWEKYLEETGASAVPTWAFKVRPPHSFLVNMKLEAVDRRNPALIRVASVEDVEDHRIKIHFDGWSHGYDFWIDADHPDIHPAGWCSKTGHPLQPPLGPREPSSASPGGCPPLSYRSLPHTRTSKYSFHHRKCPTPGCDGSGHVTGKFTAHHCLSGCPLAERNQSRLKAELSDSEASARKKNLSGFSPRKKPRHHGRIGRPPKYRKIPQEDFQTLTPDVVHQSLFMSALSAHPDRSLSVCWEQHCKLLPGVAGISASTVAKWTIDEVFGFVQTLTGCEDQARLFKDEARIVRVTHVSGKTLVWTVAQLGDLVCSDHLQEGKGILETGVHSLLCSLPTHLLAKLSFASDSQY
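First, the protein-peptide complex forms for 30 min at room temperature (L3MBTL1 50 nM, biotinylated H3K9me1 peptide 75 nM). Next, compounds are pin-transferred and incubated 30 min. Finally, AlphaScreen beads are added and read after 30 min.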
JMJD2E inh: inhibitors of human JMJD2E histone demethylase; hit rate 1.6% among 230,000; B2RXH2; AID 2147; Potency, µM (doses to about 57.1 µM), inactives show top-dose activity change, negative = inhibition, actives largely listed as inhibitors; JMJD2E catalytic domain, FDH-coupled NADH fluorescence (FDH is formaldehyde dehydrogenase);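 also: 0% = wells with enzyme and -100% = buffer wells without enzyme; nearly all actives have a fitted effect of over 50% in size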
RECQ1 inh-1: RECQ1 (human) helicase inhibition. P46063. RECQ1 DNA unwinding, red fluorescence kinetic read. Potency, µM (top dose mostly 57.3 µM), for the others: top-dose activity, negative = inhibition, most hits filed as inhibitors. hit rate 0.54% among 240,000. AID 2549;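 also: plate controls were vehicle for no effect and no enzyme for full effect; nearly all actives have a fitted effect of over 30% in size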
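RECQ1T1 50 nM; forked duplex (20 bp + 30-nt ss tails) 200 nM, ATP 2 mM final; pH 8.0, 2 mM MgCl2, 2.5 ug/ml poly(dI-dC); 15 min compound preincubation; discontinuous kinetic read over 2 h at RT.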
BLM helicase inh: Bloom syndrome helicase (human) inhibition; P54132; recombinant BLM DNA unwinding, fluorescence dequenching; Potency, µM (highest dose often 56.1 µM), for inactives: at the highest dose activity change, negative = inhibition, most hits filed as inhibitors; hit rate 0.2% among 350,000;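 also: plate controls were vehicle for no effect and no enzyme for full effect; nearly all actives have a fitted effect of over 35% in size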
GCN5L2 inh: blocks human GCN5L2 histone acetyltransferase; Q92830; GCN5L2 HAT assay, ThioGlo1 CoA-SH fluorescence; Potency, µM (top dose mostly 58.9 µM), for the others: top-dose activity change, negative = inhibition, most hits filed as inhibitors; hit rate 0.21% among 390,000
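GCN5L2 (20nM final) in 50mM HEPES, 0.1mM EDTA pH 7.5, 0.01% Tween-20 was preincubated 15 min at room temperature with compound, then given ThioGlo1 (50uM), H3(1-25) peptide (75uM) and acetyl-CoA (70uM); CoA-thiol fluorescence (Ex340/Em540) was read at 0 and 20 min.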
RECQ1 inh conf: confirmation of human RECQ1 helicase inhibitors; hit rate 28% among 610; shares compounds with RECQ1 inh-1; Potency, µM (highest dose often 229 µM), inactives show top-dose activity change, negative = inhibition, actives largely listed as inhibitors; RECQ1 helicase DNA unwinding, fluorescence; also: nearly all actives have a fitted effect of over 45% in size
ADP FP counter: ADP displacement flagged in RECQ1 inhibitor counter-screen; shares compounds with RECQ1 inh-1; ADP fluorescence polarization displacement counterscreen; Potency, µM (doses to about 228 µM), inactives show at the highest dose activity change, negative = inhibition, most hits filed as inhibitors; hit rate 27% among 530; AID 2711; also: nearly all actives have a fitted effect of over 45% in size
RECQ1 inh-2: confirmation of human RECQ1 helicase inhibitors; shares compounds with RECQ1 inh-1; recombinant RECQ1 DNA unwinding, red fluorescence; Potency, µM (titrated, usually from 119 µM), for inactives: top-dose activity, negative = inhibition, usual class: inhibitors; hit rate 15% among 1,100; also: nearly all actives have a fitted effect of over 50% in size
Active calls of the source: *; i = inactive; ? = inconclusive; / = no result given; ! = not active in a repeat; [ ] = dose if it differs, or a comment. Unless noted, calls follow the shape of the dose curve; as a rule, active = well fitted curve in the direction sought with a large enough effect; inconclusive = small, poorly fitted or top-dose-only effect, or another doubt; inactive = no such curve, though single readings can be large; an effect the other way counts as inactive or inconclusive. Unless noted, % is scaled to controls: 0 for no effect and ±100 for the full control effect; potency is read from the fitted curve at half-maximal effect.

SMILES	APE1 inh	L3MBTL1 inh	JMJD2E inh	RECQ1 inh-1	BLM helicase inh	GCN5L2 inh	RECQ1 inh conf	RECQ1 inh-2	others
Cc1ccc(S(=O)(=O)N2CCC(C(=O)NCCN3CCCCCC3)CC2)cc1	-1.9%	1.0%	-22.7%	?	2.6%	1.4%	/	-14.2%
Cn1c(SCC(=O)N/N=C/C=C\c2ccco2)nc2ccccc21	-4.6%	?	-0.4%	-9.3%	1.6%	-6.1%	/	/
O=C1ON=C(c2ccccc2)/C1=C/c1ccco1	?	28.2µM*	-28.0%	?	1.8%	-6.3%	/	-24.7%
CCn1c(SCC(=O)OC)nc2sc3c(c2c1=O)CCC3	?	?	-1.5%	?	-22.0%	-21.4%	/	?
Cc1cc(/C=C2\SC(=S)NC2=O)c(C)n1C	-4.2%	-8.0%	1.9%	0.316µM*	-18.0%	-2.6%	44.7µM*	/	ADP FP counter=10µM*
CC(C)(C)n1ncc2c(=O)n(Cc3ccc(SC(=O)O)cc3Cl)cnc21	17.8%	/	/	/	/	/	/	/
O=C(C1CC1)N1CCN=C1SCc1ccc(F)cc1	-0.4%	/	-4.4%	-9.4%	-7.5%	-0.5%	/	/
COc1cccc(-n2cc(C(=O)NC(C)C)c3ccccc3c2=O)c1	0.9%	/	/	/	0.5%	-15.3%	/	/
CN(C)S(=O)(=O)N1CCC(n2cnc3cccnc32)CC1	/	/	/	/	-1.6%	-6.7%	/	/
O=C(CN1CCCC1)Nc1ccc(Br)cc1[N+](=O)[O-]	-1.4%	-16.1%	/	/	-4.5%	-8.7%	/	/
O=C(CN1CCC(C(=O)c2ccc3c(c2)OCCO3)CC1)Nc1ccccc1C(F)(F)F	30.9%[12.4 µM]	/	/	/	-9.3%	-10.2%	/	/
Cc1ccc(S(=O)(=O)N(C(=O)c2ccncc2)c2ccc(OC(=O)c3ccncc3)c3ccccc23)c(C)c1	-2.3%	/	?	-9.0%	-7.7%	-5.9%	/	/
Cc1c(NC(=O)C(C)OC(=O)CC2Sc3ccccc3NC2=O)c(=O)n(-c2ccccc2)n1C (centres undefined)	16.8%	-0.6%	-6.7%	-8.2%	-9.8%	-9.9%	-2.0%	/	ADP FP counter=-11.8%
Nc1nc(N)nc(-c2ccccn2)n1	-5.9%	?	?	-1.9%	-6.8%	?	/	/
O=C(CSc1nc2ccccc2nc1Cc1ccccc1)Nc1ccc2c(c1)OCO2	/	/	/	/	-3.4%	-12.2%	/	/
COc1ncnc2c1NC1=C(S2)C(=NCCC(=O)O)CC(C)(C)C1	?	-19.0%	2.9%	?	?	-23.6%	/	79.4µM*
CC1=C[C@@H](O)CC(C)(C)[C@@H]1/C=C/C(C)=C/C=C/C(C)=C/C=C/C=C(C)/C=C/C=C(C)/C=C/C1=C(C)C[C@H](O)CC1(C)C	/	/	/	/	-6.4%	-4.7%	/	/
COCCn1c(C)cc(C(=O)CSc2nnc(-c3cccnc3)n2-c2ccccc2F)c1C	0.8%	-9.4%	1.3%	3.16µM*	-11.6%	-1.4%	?	/	ADP FP counter=50.1µM*
COc1ccc(-n2c(=O)c(-c3cccc(Cl)c3)nc3cncnc32)cc1	15.6%	/	/	?	1.6%	-4.9%	/	-3.2%
Cc1ncsc1CCOC(=O)c1ccc(N2CCOCC2)c([N+](=O)[O-])c1	-4.2%	/	-0.3%	1.8%	-0.2%	-6.3%	/	/
Nn1cnnc1N/N=C\c1ccc(-c2ccccc2[N+](=O)[O-])o1	6.6%	-13.3%	4.47µM*	4.47µM*	0.5%	-9.0%	5.8%[114 µM]	/
CCOC(=O)C(=CNc1ccc(-c2ccco2)c(Cl)c1)C(=O)OCC	-3.0%	-18.1%	?	?	-12.5%	-7.6%	/	-27.4%
C=CCNc1oc(-c2cccc(Br)c2)nc1C#N	-1.9%	/	/	/	/	/	/	/
Cc1onc(-c2c(F)cccc2Cl)c1C(=O)OCC(=O)c1c[nH]c2ccccc12	?	/	-9.3%	22.4µM*	-15.1%	-24.0%	/	-25.1%
Cc1ccc(NC(=O)CSc2nnc(-c3cccc([S+](=O)([O-])N4CCCC4)c3)n2-c2ccccc2)cc1	48.5%	/	/	/	/	/	/	/
SMILES	APE1 inh	L3MBTL1 inh	JMJD2E inh	RECQ1 inh-1	BLM helicase inh	GCN5L2 inh	RECQ1 inh conf	RECQ1 inh-2	others
CCOC(=O)CCCCC1=CC2=CC(=O)C(C)(O)C(=O)C2=CO1 (centres undefined)	3.4%[12.4 µM]	/	/	i[11.5 µM]	-2.4%[12.4 µM]	/	/	/
CC(=O)NC(c1ccccc1)c1cc(Cl)c2cccnc2c1O (centres undefined)	-8.5%	-2.5%	/	/	-5.5%	1.7%	/	/
CCOc1ncccc1C(=O)N1CCCSC1=Nc1ccc(C(C)=O)cc1	-5.1%	?	-3.6%	22.5%	-11.8%	-5.6%	/	/
CC(C)(C)NC(=O)NC(=O)CSc1ncn[nH]1	-0.7%	/	-3.9%	0.4%	3.2%	1.9%	/	/
Cc1nc(S/C(=C/c2ccc(-c3ccc(Cl)cc3)o2)C(=O)O)n[nH]1	3.1%	/	-15.1%	-2.3%	-0.2%	1.8%	/	/
N=C1S/C(=C\c2ccc(-c3ccccc3C(=O)O)o2)C(=O)N1c1ccc2c(c1)OCO2	?	/	5.62µM*	-2.2%	-19.9%	-24.2%	?	/	ADP FP counter=?
Cc1ccc(CNc2ncnc3ccc(-c4c(C)noc4C)cc23)cc1	-4.7%	/	/	i	0.8%	/	/	/
